Bioassay records (PubChem BioAssay)
HIF-2a inh: blocks HIF-2a reporter activity | actives 0.72% (n = 360,000) | inhibition, % at 18.8 µM | AID 624352 | 786-0 RCC cells HIF-2a reporter, luciferase luminescence, overnight;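 active = inhibition of the luminescence signal of 40% or more relative to plate controls, in a single-dose primary screen at 18.75 µM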
Mdm2 MdmX PPI: human Mdm2/MdmX binding inhibition; O15151+Q00987; SaOS-2 split-luciferase Mdm2/MdmX complementation, luminescence; inhibition, % at 8 µM; actives 3% (n = 330,000); AID 485346;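 active = inhibition of at least 50% at 8 µM in the primary screen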
Peg3 prom inh-1: Peg3 promoter activity inhibition; AID 588405; HeLa PEG-Prom luciferase reporter, luminescence, overnight; actives 1.7% (n = 360,000); inhibition, % at 20 µM;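 active = inhibition of at least 50% at 20 µM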
CF NFkB block: blocks PAF-induced NF-kB reporter in cystic fibrosis cells. KKLEB NF-kB-GFP reporter, GFP fluorescence overnight. inhibition, % at 5 µM. actives 0.86% (n = 360,000). AID 588850;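 active = at least 50% inhibition at 5 µM, scaled per plate between neutral and stimulator controls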;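 also: PAF is a Pseudomonas aeruginosa culture filtrate used as stimulus; plate controls were PAF-stimulated DMSO wells for no effect and unstimulated DMSO wells for full effect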
KKLEB cytotox: reduces viability of KKLEB cystic fibrosis airway cells; activity change (cytotoxicity), % at 5 µM; KKLEB CF airway cells viability, ATPlite luminescence, overnight; stronger effect = lower value; cells stimulated with P. aeruginosa culture filtrate; actives 0.36% (n = 360,000);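 active = corrected activity change at or below -50% at 5 µM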
ABHD5 PLIN5 PPI: ABHD5-PLIN5 protein interaction inhibition | Split G. princeps luciferase complementation, luminescence, 4 h | AID 602281 | Q00G26+Q8WTS1 | inhibition, % at 4 µM | actives 0.78% (n = 360,000);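 active = inhibition above the mean inhibition across every tested compound plus 3 SD, cut at about 22% in these data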;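 also: 0% = DMSO only wells and the 100% control is not disclosed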
Target sequence (Q00G26 whole entry, looked up): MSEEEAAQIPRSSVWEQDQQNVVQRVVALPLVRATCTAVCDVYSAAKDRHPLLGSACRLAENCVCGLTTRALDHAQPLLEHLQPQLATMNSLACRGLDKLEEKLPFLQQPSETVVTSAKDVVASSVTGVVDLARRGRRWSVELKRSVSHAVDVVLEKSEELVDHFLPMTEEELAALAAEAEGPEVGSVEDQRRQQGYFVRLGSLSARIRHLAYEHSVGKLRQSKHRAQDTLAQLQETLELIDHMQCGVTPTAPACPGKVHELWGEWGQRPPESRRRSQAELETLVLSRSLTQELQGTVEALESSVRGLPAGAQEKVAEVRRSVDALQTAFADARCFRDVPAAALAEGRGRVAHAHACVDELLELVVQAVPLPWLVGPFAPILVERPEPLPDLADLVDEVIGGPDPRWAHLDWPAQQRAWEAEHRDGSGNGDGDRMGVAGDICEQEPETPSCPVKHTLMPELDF
Target sequence (Q8WTS1 whole entry, looked up): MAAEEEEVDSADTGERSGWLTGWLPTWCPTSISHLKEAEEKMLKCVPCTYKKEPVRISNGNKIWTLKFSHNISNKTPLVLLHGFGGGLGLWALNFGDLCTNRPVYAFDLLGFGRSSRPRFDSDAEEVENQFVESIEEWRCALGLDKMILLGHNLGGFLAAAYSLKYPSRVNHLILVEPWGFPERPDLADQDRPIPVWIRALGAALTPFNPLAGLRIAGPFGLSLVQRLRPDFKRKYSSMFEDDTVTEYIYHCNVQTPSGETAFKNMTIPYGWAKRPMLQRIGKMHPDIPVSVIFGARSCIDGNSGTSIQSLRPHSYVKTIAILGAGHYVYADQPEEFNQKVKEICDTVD
Mdm2 MdmX conf: confirmation of human Mdm2/MdmX interaction inhibitors; Mdm2-MdmX binding, luminescent assay; inhibition, % at 8 µM; actives 55% (n = 10,000); shares compounds with Mdm2 MdmX PPI; AID 489028; in the data active = inhibition above about 40%
FLuc counter: inhibits full-length luciferase, flagging false Mdm2/MdmX hits | SaOS-2 full-length luciferase counterscreen, luminescence | actives 77% (n = 6,200) | inhibition, % at 8 µM | shares compounds with Mdm2 MdmX PPI | AID 504607;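 active = mean inhibition at 8 µM reaching about 37%, which flags the compound as non-specific, limit read from the data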;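 also: p53-null SaOS-2 cells with luciferase driven by a doxycycline-inducible promoter; compound on cells about two nights before reading with doxycycline added after day one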
Peg3 prom inh-2: Peg3 promoter inhibition confirmation | shares compounds with Peg3 prom inh-1 | actives 84% (n = 1,300) | inhibition, % at 20 µM | HeLa PEG-Prom luciferase reporter, luminescence, overnight;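 active = at 20 µM dose, 40% or more inhibition averaged across four replicates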
ABHD5-PLIN5 conf: ABHD5-PLIN5 interaction inhibition, confirmed. shares compounds with ABHD5 PLIN5 PPI. biochemical ABHD5-PLIN5 interaction, luminescence. inhibition, % at 4 µM. actives 67% (n = 2,200). AID 651612; in the data active = inhibition above about 23%;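 also: 0% = DMSO vehicle wells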
HNF4 split-luc: counter-screen for ABHD5-PLIN5 inhibitors: HNF4 split-luciferase | actives 77% (n = 2,200) | HNF4 dimerization, luminescence, biochemical | shares compounds with ABHD5 PLIN5 PPI | AID 651674 | inhibition, % at 4 µM;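 active = mean inhibition across replicate wells exceeding the computed hit threshold, cut at about 13% in these data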;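 also: light from luciferase halves that rejoin when HNF4 fusion proteins dimerize; 0% = DMSO only wells and the 100% control is not given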
Numbers without * were called inactive; . = not tested or not shown. The list is not random: actives were taken first. Their share in the collection is about 4.6%.

SMILES	HIF-2a inh	Mdm2 MdmX PPI	Peg3 prom inh-1	CF NFkB block	KKLEB cytotox	ABHD5 PLIN5 PPI	Mdm2 MdmX conf	FLuc counter	ABHD5-PLIN5 conf	HNF4 split-luc	others
CCCCOC(=O)C1=C(C)NC(=O)NC1c1ccccc1 (stereo not drawn)	22.8	5.7	15.2	24.4	-9.0	1.3	.	.	.	.
C=CCOc1ccc(C(=O)/C=C2/C(=O)Nc3ccccc32)cc1	5.4	52.1*	24.7	10.6	-15.8	67.2*	15.7	.	71.8*	67.5*
COc1ccc(C)cc1NC(=O)C1CCC(CNc2c(N3CCOCC3)c(=O)c2=O)CC1 (stereo not drawn)	4.8	37.9	7.1	19.8	-2.6	1.7	.	.	.	.
Cc1nnc(NC(=O)CCS(=O)(=O)c2ccccc2)s1	-12.8	31.9	14.8	-15.4	-0.2	-2.7	.	.	.	.
O=C(Cc1ccc(S(=O)(=O)N2CCOCC2)s1)NCCc1ccc(F)cc1	-22.5	1.2	-30.9	-6.9	11.5	0.7	.	.	.	.
COc1ccc(/C=C/C(=O)c2ccc(C(=O)/C=C/c3ccc(OC)c(OC)c3)cc2)cc1OC	32.8	53.9*	43.8	-45.4	-14.2	55.1*	3.0	.	98.0*	90.8*
c1ccc(OCCNc2ccn3nc(-c4ccc(OCCN5CCOCC5)cc4)cc3n2)cc1	-22.1	.	46.2	22.0	-11.9	10.8	.	.	.	.
Cc1ccccc1CS(=O)(=O)c1nnc([C@H](Cc2ccccc2)NC(=O)OC(C)(C)C)o1	21.5	100.4*	104.0*	71.5*	-23.5	42.9*	52.8*	0.6	57.3*	105.5*
CCOC(=O)c1ccc(N=c2sc(C(=O)OC)cc(=O)n2-c2ccc(C(=O)OCC)cc2)cc1	38.9	82.9*	98.9*	16.6	-19.4	33.6*	-6.5	.	91.6*	87.7*
Fc1ccc(-[n+]2nc(Nc3ccccc3)sc2-c2c3ccccc3cc3ccccc23)cc1	-16.6	100.3*	53.3*	46.5	-30.5	25.1*	90.0*	42.2*	4.2	6.4
CN1CCN(C2=Cc3ccc(Cl)cc3Sc3ccc(F)cc32)CC1	27.6	59.8*	34.7	22.1	-13.9	28.7*	29.4	.	19.1	1.2
CC(=O)c1sc(NC(=O)CS(=O)(=O)c2ccc(F)cc2)nc1C	-14.3	12.4	1.2	-18.2	6.2	6.1	.	.	.	.
COc1cc(CNCCCN2CCOCC2)cc(Br)c1OCc1ccc(Cl)cc1	16.1	69.1*	99.7*	26.8	-29.8	35.4*	45.4*	58.9*	16.9	0.9	Peg3 prom inh-2=100.3*
CCOc1ccc(CCNC(=O)COC(=O)c2cccc(S(=O)(=O)N3CCCC3)c2)cc1OCC	-14.6	10.1	10.2	-16.5	16.0	3.0	.	.	.	.
CCSc1ccc2c(c1)N(CCCN1CCN(C)CC1)c1ccccc1S2	-3.6	60.3*	57.3*	-18.0	15.5	23.9*	21.2	.	35.7*	8.4
CCOc1cc(CNCCCN2CCOCC2)cc(Br)c1OCC(=O)Nc1cccc(C(F)(F)F)c1	18.6	98.3*	68.1*	12.7	-13.6	24.6*	70.6*	45.1*	16.8	15.0*
CCN1/C(=C\C(=S)Nc2ccccc2)Sc2ccccc21	-196.4	-62.6	-303.4	11.9	-9.8	-2.9	.	.	.	.
COc1cc(C(=O)/C=C/c2cccnc2)ccc1O	-27.5	50.9*	-63.5	0.9	7.3	24.2*	18.1	.	60.8*	54.8*
Cc1nc(NC(=O)/C=C/c2ccccc2)n[nH]1	20.8	56.5*	92.3*	43.6	-3.9	24.6*	40.0*	32.9	42.1*	37.9*
COc1ccc(OC)c(C(=O)/C=C/c2cccnc2)c1	38.7	67.8*	75.5*	22.7	-13.6	38.5*	29.6	56.2*	61.1*	63.1*
COC(=O)C1(NC(=O)CNC(=O)OCc2ccccc2)CCCC1	-1.2	.	-0.5	5.6	8.7	14.3	.	.	.	.
COC(=O)c1c(NC(=S)NN2CCN(C)CC2)sc2c1CCC(C)C2 (stereo not drawn)	-9.7	91.1*	106.7*	26.5	-44.9	24.6*	35.6	.	6.3	4.0
CC(C)[C@@H]1Cc2[nH][nH]c(=O)c2[C@H](c2ccc(F)cc2)O1	-32.0	.	.	.	.	12.5	.	.	.	.
COc1ccccc1OCc1cc(C(=O)NCc2ccc(N3CCCC3=O)cc2)no1	-92.3	8.7	-52.2	12.6	-6.8	1.5	.	.	.	.
CC(=O)Nc1cccc(C(=O)/C=C/c2ccc(F)cc2)c1	-27.3	73.0*	106.8*	26.8	-3.6	68.4*	24.6	.	88.0*	79.5*
SMILES	HIF-2a inh	Mdm2 MdmX PPI	Peg3 prom inh-1	CF NFkB block	KKLEB cytotox	ABHD5 PLIN5 PPI	Mdm2 MdmX conf	FLuc counter	ABHD5-PLIN5 conf	HNF4 split-luc	others
Cc1cccc(/C=C/C(=O)c2ccc(NC3=NCCCS3)cc2)c1	33.1	86.1*	19.3	36.3	-19.4	52.3*	57.8*	57.4*	78.6*	60.8*
O=C(/C=C/c1ccccc1)NNC(=O)c1cccc(Cl)c1	-3.9	9.5	-14.0	-18.4	-2.8	-1.3	.	.	.	.
Cc1ccc(-n2nc3c(N4CCC(C(=O)N5CCCCCC5)CC4)nnc(C)c3c2C)cc1	15.2	49.7	29.8	1.7	19.0	12.7	.	.	.	.
COc1cc(C(=O)N2CCCC(C)(C(=O)NS(=O)(=O)C3CC3)C2)cc(OC)c1OC (stereo not drawn)	1.4	.	-8.4	23.9	-13.2	11.8	.	.	.	.
COc1ccc(CN(C)C(=O)c2cccc(S(=O)(=O)N3CCCc4ccccc43)c2)c(OC)c1OC	7.4	.	15.3	20.1	-8.0	2.1	.	.	.	.
O=C(Nc1ccc(N2CCOCC2)cc1)c1ccc(Cl)c(S(=O)(=O)N2CCCC2)c1	5.4	24.4	-0.2	8.3	-6.7	-10.6	.	.	.	.
CCOc1cc(/C=N/O)ccc1OCc1ccc(F)cc1	-68.0	-19.1	-62.8	-1.7	-7.5	-0.4	.	.	.	.
CCCCn1c(=O)[nH]c(=O)c2c1ncn2Cc1ccco1	-12.2	-5.0	13.2	-1.4	-11.5	8.2	.	.	.	.
COc1cc(/C=N/N=C(N)N)ccc1OCc1ccc(Cl)cc1	-104.1	100.5*	102.5*	24.8	-17.4	23.6*	49.9*	127.3*	8.2	6.4
NS(=O)(=O)c1ccc(N=Nc2ccc(O)c3ncccc23)cc1	-0.8	61.9*	56.4*	-11.1	6.2	23.6*	52.1*	47.6*	29.4*	20.3*
O=[N+]([O-])c1c(Nc2ccc(O)cc2)cc(Cl)c2nonc12	94.5*	100.3*	102.7*	102.6*	-76.5*	57.9*	100.2*	0.9	82.7*	100.7*
